Results filed as inconclusive are left out. Unless noted, calls come from the whole dose curve; as a rule, active = well fitted curve in either direction with a large enough effect (not every such curve was filed as active); inconclusive = small, poorly fitted or top-dose-only effect, or another doubt; inactive = flat fitted curve, though single readings scatter.
What was measured:
[1] = AP1 Signaling Pathway (AID 357); conditions: ME-180 AP-1-bla reporter, EGF-induced, beta-lactamase ratio, 5 h; at 17.2 µM (top of the series) unless noted;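 note: ME-180 reporter cells stimulated with EGF at its EC50 level; % is set by controls: 0 for no effect and ±100 for the full control effect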
Summary of the method: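 AP-1-bla ME-180 cells, Opti-MEM + 0.5% dialyzed FBS, plated overnight 37 °C. Cpd titration + EC50 EGF, 5 h 37 °C. CCF4 2.5 h RT; ex 405, em 460/530 ratio → %activity, AC50.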

[2] = NFAT Signaling Pathway (AID 444); conditions: Jurkat NFAT-bla M1, carbachol, beta-lactamase ratio, 5 h; at 17.2 µM (top of the series) unless noted;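 note: carbachol stimulus at about its EC50 of 1 µM final; % is set by controls: 0 for no effect and ±100 for the full control effect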
Summary of the method: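 Jurkat cells with NFAT-driven β-lactamase reporter and co-expressed M1 receptor, stimulated with carbachol (final 1 uM, ~EC50), compound titration, 5 h at 37 °C. CCF4 loaded 1 h at RT; 460/530 nm ratio gave %activity and AC50.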

[3] = Stat Signaling Pathway (AID 446); conditions: ME-180 SIE beta-lactamase reporter, IL-6 stimulated, 5 h; at 17.2 µM (top of the series) unless noted;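 note: ME-180 cervical cancer cells given 40 pM IL-6 alongside compound; SIE-controlled beta-lactamase reporter measured as 460/530 nm FRET emission ratio; % is set by controls: 0 for no effect and ±100 for the full control effect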
Summary of the method: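 ME-180 SIE-bla cells; overnight plating; cpd + IL-6 40 pM, 5 h, 37 C; LiveBLAzer 2.5 h RT; 460/530 nm emission ratio. Normalized to 300 pM IL-6 and 125 nM JAK inhibitor controls.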

[4] = biological target: Glucocorticoid receptor (Homo sapiens) (UniProt P04150); assay: GR-GFP Redistribution (AID 450;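 active = compounds whose dose series gives a full or clear partial fitted curve of increased nuclear translocation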; note: potency is the fitted concentration of half-maximal effect)
Sequence of Glucocorticoid receptor (Homo sapiens) (P04150 whole entry, looked up): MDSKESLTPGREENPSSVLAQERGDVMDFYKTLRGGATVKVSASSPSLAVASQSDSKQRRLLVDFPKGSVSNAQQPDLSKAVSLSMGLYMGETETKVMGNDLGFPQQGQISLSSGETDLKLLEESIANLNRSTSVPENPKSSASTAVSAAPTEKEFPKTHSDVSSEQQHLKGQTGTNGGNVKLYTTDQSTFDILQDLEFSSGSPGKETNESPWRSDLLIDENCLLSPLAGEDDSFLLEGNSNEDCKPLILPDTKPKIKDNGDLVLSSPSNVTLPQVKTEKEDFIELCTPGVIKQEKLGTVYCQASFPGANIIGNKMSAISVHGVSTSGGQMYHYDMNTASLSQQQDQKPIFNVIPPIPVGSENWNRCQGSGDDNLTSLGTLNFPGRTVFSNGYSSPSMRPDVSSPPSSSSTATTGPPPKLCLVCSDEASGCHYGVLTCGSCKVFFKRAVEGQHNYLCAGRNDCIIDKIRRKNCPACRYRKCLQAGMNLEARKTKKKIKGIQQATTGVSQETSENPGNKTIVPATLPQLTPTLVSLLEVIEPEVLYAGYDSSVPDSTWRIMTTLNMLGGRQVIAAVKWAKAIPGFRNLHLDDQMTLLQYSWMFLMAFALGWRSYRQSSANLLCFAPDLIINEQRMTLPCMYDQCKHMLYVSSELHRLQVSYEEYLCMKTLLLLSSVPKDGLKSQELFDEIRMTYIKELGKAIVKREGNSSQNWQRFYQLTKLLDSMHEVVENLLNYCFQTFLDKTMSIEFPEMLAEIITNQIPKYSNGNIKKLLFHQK

CC1C[C@@]2(NC(=O)NC2=O)C(C)CN1C (some centres undefined)
inactive: activity change, negative = inhibition [1] 5.36% | activity change, negative = inhibition [2] -4.32% | activity, negative = inhibition [3] 5.03% | Potency [4] > 20.6 µM

O=C(CCN1CCc2ccccc21)c1ccc2c(c1)OCCO2
inactive: activity change, negative = inhibition [1] 7.14% | activity change, negative = inhibition [2] -15.2% | activity, negative = inhibition [3] 2.96% | Potency [4] > 20.6 µM

CCOC(=O)c1ccc(N2CC(O)=C(c3nc4ccccc4c(=O)[nH]3)C2=N)cc1
inactive: activity change, negative = inhibition [1] -27.9% | activity change, negative = inhibition [2] -8.54% | activity, negative = inhibition [3] -21.7% | Potency [4] > 20.6 µM

NC(=O)/C(=N\O)c1ccccc1
inactive: activity change, negative = inhibition [1] -4.98% | activity change, negative = inhibition [2] 15.2% | activity, negative = inhibition [3] -0.233% | Potency [4] > 20.6 µM

O=C(CCN1CCCCC1)Nc1cccc(Cl)c1
inactive: activity change, negative = inhibition [1] 7.3% | activity change, negative = inhibition [2] -23.2% | activity, negative = inhibition [3] -0.895% | Potency [4] > 20.6 µM

O=C(O)CCCCCN1C(=O)CCC1=O
inactive: activity change, negative = inhibition [1] 13.2% | activity change, negative = inhibition [2] 23.1% | activity, negative = inhibition [3] 5.29% | Potency [4] > 20.6 µM

COC(=O)c1ccc(C2/C(=C(\O)c3cccc(OC)c3)C(=O)C(=O)N2CCCN2CCOCC2)cc1 (centres undefined)
inactive: activity change, negative = inhibition [1] 3.85% | activity change, negative = inhibition [2] -2.61% | activity, negative = inhibition [3] 15.2% | Potency [4] > 20.6 µM

Cc1cc(C)nc(N(C#N)S(=O)(=O)c2ccccc2Cl)n1
inactive: activity change, negative = inhibition [1] 0.835% | activity change, negative = inhibition [2] -12.4% | activity, negative = inhibition [3] -19.9% | Potency [4] > 20.6 µM

COCCN(CCOC)C(=O)C12CCC(C)(C(=O)C1)C2(C)C (centres undefined)
inactive: activity change, negative = inhibition [1] 9.52% | activity change, negative = inhibition [2] 8.02% | activity, negative = inhibition [3] 3.59% | Potency [4] > 20.6 µM

Cc1c(CCC#N)c(N2CCCCC2)n2c(nc3ccccc32)c1C#N
inactive: activity change, negative = inhibition [1] -4.98% | activity change, negative = inhibition [2] -11.4% | activity, negative = inhibition [3] 10.9% | Potency [4] > 20.6 µM

CCNc1nc(Oc2ccccc2)nc(OC(C)C(=O)OCC)n1 (centres undefined)
inactive: activity change, negative = inhibition [1] -1.07% | activity change, negative = inhibition [2] 6.54% | activity, negative = inhibition [3] 1.47% | Potency [4] > 20.6 µM

CCN(CC)S(=O)(=O)c1ccc2c(c1)c(C(=O)O)cn2C
inactive: activity change, negative = inhibition [1] -6.47% | activity change, negative = inhibition [2] -1.02% | activity, negative = inhibition [3] 1.11% | Potency [4] > 20.6 µM

CC(=O)C1=C(NC(=O)c2ccccc2F)C[C@@H]2[C@H]1C2(C)C
inactive: activity change, negative = inhibition [1] -3.24% | activity change, negative = inhibition [2] -24.2% | activity, negative = inhibition [3] 18.8% | Potency [4] > 20.6 µM

COc1ccc(C2(CN(C(C)=O)C(C)=O)CCCC2)cc1OC
inactive: activity change, negative = inhibition [1] 4.19% | activity change, negative = inhibition [2] 4.27% | activity, negative = inhibition [3] 1.89% | Potency [4] > 20.6 µM

COc1ccc2c(c1)[nH]c1c(=O)n(CCN(C)C)cnc12
inactive: activity change, negative = inhibition [1] 10.5% | activity change, negative = inhibition [2] 15.2% | activity, negative = inhibition [3] 8.04% | Potency [4] > 20.6 µM

Clc1ccc(COc2ccccn2)c(Cl)c1
inactive: activity change, negative = inhibition [1] 10% | activity change, negative = inhibition [2] -8.68% | activity, negative = inhibition [3] 15.3% | Potency [4] > 20.6 µM

CCOC(=O)NC(Nc1sc2c(c1C(N)=O)CCCC2)(C(=O)OCC)C(F)(F)F (centres undefined)
inactive: activity change, negative = inhibition [1] -6.03% | activity change, negative = inhibition [2] -0.536% | activity, negative = inhibition [3] -7.59% | Potency [4] > 20.6 µM

CCNc1nc(NC(C)C)nc(N(C#N)C(C)C(=O)N(C)C)n1 (centres undefined)
inactive: activity change, negative = inhibition [1] -3.35% | activity change, negative = inhibition [2] 0.731% | activity, negative = inhibition [3] 0.0609% | Potency [4] > 20.6 µM

Cc1ccc(-n2ncc3c(NCCCOC(C)C)ncnc32)c(C)c1
inactive: activity change, negative = inhibition [1] -18.8% | activity change, negative = inhibition [2] 25.7% | activity, negative = inhibition [3] -8.86% | Potency [4] > 20.6 µM

COc1ccc(C(=O)Nc2nc(N)n(-c3ccccc3)n2)cc1OC
inactive: activity change, negative = inhibition [1] -0.0315% | activity change, negative = inhibition [2] -1.36% | activity, negative = inhibition [3] 1.75% | Potency [4] > 20.6 µM

CCCCC(C(=O)O)C(C)CC(=O)Nc1cccc(C(=O)O)c1 (centres undefined)
inactive: activity change, negative = inhibition [1] 5.92% | activity change, negative = inhibition [2] -0.782% | activity, negative = inhibition [3] 12.4% | Potency [4] > 20.6 µM

COc1ccc2cnn(-c3ccccc3C)c(=O)c2c1OC
inactive: activity change, negative = inhibition [1] 10.7% | activity change, negative = inhibition [2] -6.03% | activity, negative = inhibition [3] 24.1% | Potency [4] > 20.6 µM

COC(=O)C(NC(=O)c1ccc(F)cc1)(Nc1nc(C)cs1)C(F)(F)F (centres undefined)
inactive: activity change, negative = inhibition [1] -0.49% | activity change, negative = inhibition [2] -21.1% | activity, negative = inhibition [3] -10.7% | Potency [4] > 20.6 µM

COc1ccc(CCNC(=O)c2ccc(=O)[nH]n2)cc1OC
inactive: activity change, negative = inhibition [1] -1.15% | activity change, negative = inhibition [2] -8.89% | activity, negative = inhibition [3] 3.06% | Potency [4] > 20.6 µM

C/C(CC1(O)C(=O)N(Cc2ccccc2)c2ccccc21)=N\O (centres undefined)
inactive: activity change, negative = inhibition [1] 2.48% | activity change, negative = inhibition [2] 1.97% | activity, negative = inhibition [3] 3.88% | Potency [4] > 20.6 µM

CCCCOc1ccc(-c2nnc(N)s2)cc1
inactive: activity change, negative = inhibition [1] 2.03% | activity change, negative = inhibition [2] 25.3% | activity, negative = inhibition [3] 10.7% | Potency [4] > 20.6 µM
